# Shown are actives, neighbours in structure and some others; about 6.2% of the full set was active somewhere.
# MARV entry inh: blocks Marburg virus binding to or entry into cells. Marburg virus pseudotyped entry inhibition, cell reporter. Potency, µM (doses to about 37.8 µM), inactives show at the top dose activity change, negative = inhibition, actives largely listed as inhibitors. 300,000 compounds, 1.8% hits; calls by dose curve; tested in HEK293 cells; also: potency is read from the fitted curve at half-maximal effect
# HCMV antiviral: human cytomegalovirus inhibition; HFF cells, HCMV-luciferase reporter, 72 h; active compounds read low; activity change, negative = inhibition, % at 57.5 µM; 410,000 compounds, 4.5% hits; AID 1259415; in the data active = activity change below about -60%; inconclusive = no clear call, values can overlap the other calls; inactive = above about -39%
#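 After 16 h attachment at 37C, HFF cells received test compound and HCMV-luciferase (1 PFU/cell); reporter luminescence read 72 h later, data normalized against buffer-only and known inhibitor Salinomycin.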
# Lassa entry inh: Lassa virus entry inhibition | Lassa virus pseudotype entry inhibition, cell reporter | Potency, µM (top dose mostly 37.9 µM), inactives show top-dose activity change, negative = inhibition, usual class: inhibitors | 300,000 compounds, 1.2% hits | AID 540256; calls by dose curve; tested in HEK293 cells; also: potency is read from the fitted curve at half-maximal effect; nearly all actives have a fitted effect of over 50% in size
# FMDV antiviral: foot and mouth disease virus antiviral activity | FMDV antiviral cell-based qHTS | Potency, µM (doses to about 57.9 µM), for the others: top-dose activity change, negative = inhibition, actives largely listed as inhibitors | 410,000 compounds, 1.2% hits | AID 1159524; calls by dose curve; tested in HEK293T cells; also: read-out not given here; potency is read from the fitted curve at half-maximal effect; nearly all actives have a fitted effect of over 45% in size
# An asterisk follows results filed as active; ? = inconclusive; · = no result shown; + = active, no number; ! = not active in a repeat; [ ] = dose if it differs, or a comment. % is scaled to controls: 0 for no effect and ±100 for the full control effect.
SMILES,MARV entry inh,HCMV antiviral,Lassa entry inh,FMDV antiviral
COCc1nc(-c2cc(OC)c(OC)c(OC)c2)no1,-12%,66,-9%,11%
O=C(Nc1cc(Cl)ccc1Oc1ccccc1)c1ccccc1F,-2%,22,-1%,-1%
Cc1ccccc1-c1nn(-c2ccc(F)cc2F)cc1CNCCCN(C)C,3.5µM*,?,?,-11%
C/C(=N\NC(=O)c1nnn(-c2nonc2N)c1-c1cccs1)c1ccc(O)cc1,8%[46.1 µM],0,-35%[46.1 µM],7%
CC1CC(C)CN(S(=O)(=O)c2ccccc2[N+](=O)[O-])C1 (stereo not drawn),-13%,-72*,2%,-10%
COc1ccc(CNC(=O)c2cccc(S(=O)(=O)N3CCCCC3)c2)cc1OC,·,-87*,·,?
C(=Cc1nc2ccccc2o1)c1ccc2c(c1)OCO2,·,-22,·,-48%
Cc1ccc2nc(/N=C(\N)NC(=O)N3c4ccccc4Sc4ccccc43)nc(C)c2c1,-3%,-65*,-12%,-28%
O=C1C2CC=C(Cl)CC2C(=O)N1CCN1CCOCC1 (stereo not drawn),11%[46.1 µM],6,-1%,-10%
CCOc1ccc2oc(C(=O)OC(C(=O)NC(N)=O)C(C)C)c(C)c2c1 (stereo not drawn),5%[46.1 µM],20,?,-19%
CO/N=C/CC(=O)Nc1ccc(F)cc1F,-7%,43,-1%,·
CCOC(=O)Cn1c(S(=O)(=O)Cc2cccc(F)c2)nc(-c2ccccc2)c1-c1ccccc1,2.6µM*,?,7.3µM*,-15%
O=C(O)COc1ccccc1/C=N/NC(=O)c1cc(-c2ccc(Cl)cc2)nc2ccccc12,3%[46.1 µM],0,-25%,-13%
CC(NC(=O)Nc1cccc([N+](=O)[O-])c1)(C(F)(F)F)C(F)(F)F,?,-93*,?,?
C[n+]1ccccc1/C=C1\Sc2ccccc2N1CCO,-24%,?,?,-13%
CCCN1C2CCCC1CC(NC(=S)Nc1ccc(OC)cc1)C2 (stereo not drawn),·,-64*,·,-6%
CC(=O)C1(C)CC2(CC(C)(C)OC2=O)C(=O)O1 (stereo not drawn),·,·,·,-7%
O=C(Nc1cccc(Cl)c1)C1C2CCC3C(CCC21)C3(Cl)Cl (stereo not drawn),?,-10,?,40µM*
CCOc1cc(CNCCc2ccc(S(N)(=O)=O)cc2)ccc1OCc1ccc(Cl)cc1,?,-103*,?,?
Cc1cc2ccccn2c1C(=O)c1ccc(C#N)cc1,-7%[46.1 µM],-81*,?,?
Cc1nc2c(c(C)nn2-c2ccccc2)c(C)c1CCC(=O)Nc1ccc(CN2CCCC2)cc1,10µM*,-64*,?,-25%
CN(/N=C/c1ccc([N+](=O)[O-])o1)c1ccccc1,-25%[46.1 µM],-78*,-14%,0%
Cc1nc2ccccc2c2oc(C(=O)NCc3ccccn3)cc12,-19%,?,-10%,?
CC(C)(C)c1ccc(C(=O)NNC(=S)NCc2ccco2)cc1,?,39,?,4%
FC(F)(F)c1ccccc1CN1CCN(C2CCCCCC2)CC1,8.2µM*,?,?,-26%
SMILES,MARV entry inh,HCMV antiviral,Lassa entry inh,FMDV antiviral
CC(C)n1c(O)c(/C=C2\C=NN=C2c2ccccc2)sc1=S,11µM*,?,?,?
Nc1nc(N)c2[nH]c(=S)[nH]c2n1,9%[46.1 µM],-15,5%[46.1 µM],-14%
CCCCCc1nc2c(c(=O)c3ccccc3n2C)c(=O)n1C1CCCCCC1,?,?,16µM*,32µM*
O=c1c2cn[nH]c2nc(SCc2cc(=O)n3cc(Br)ccc3n2)n1-c1ccc(Br)cc1,?,-72*,4%,-24%
COC1=C(Br)C(=O)c2ncccc2C1=O,?,-69*,?,35µM*
c1ccc(C[C@@H](c2ccccc2)N2CCCCC2)cc1,·,·,·,-2%
Cc1ccc(C(=O)OCC(=O)NC2CCCC2)cc1C,?,-78*,-21%,25%
COc1ccccc1CCNC(=O)c1cc(-c2ccccn2)nc2ccccc12,-32%,-7,-8%,-23%
Cc1ccc(CCNc2ccc3ccccc3c2)cn1,?,-63*,?,7%
O=C(Nc1ccccn1)NC1CCCCC1,?,22,12%,28%
COc1ccc(C)cc1NC(=O)CSc1ccc(-c2ccccn2)nn1,?,-93*,?,?
COc1cc2c(cc1NC(=S)Nc1cccc3ccccc13)oc1ccccc12,2%,26,16%,38%
CSC1=C(C#N)C2(CCCCC2)C(C(=O)Nc2ccccc2)=C(C)N1,·,-20,·,-21%
Cn1c(/C=N/c2nc3ccccc3[nH]2)nc2ccccc21,-9%,-104*,-17%,46%
O=C(/C=C/Nc1ccc(F)c(F)c1)c1cccs1,?,306,?,-28%
CCCCCNc1nc2ccccc2nc1NS(=O)(=O)c1cccs1,-2%,-22,-6%,-3%
Cc1ccc(NC(=O)c2ccc(CN3CCN(C)CC3)cc2)cc1Nc1nccc(-c2cccnc2)n1,·,-78*,·,-4%
COC(=O)CN1C(=O)C(O)(CC(=O)c2ccc(Cl)cc2)c2ccccc21 (stereo not drawn),·,25,·,-9%
CCc1ccc2nc(N(Cc3cccnc3)C(=O)c3cccs3)sc2c1,·,-61*,-3%[46.1 µM],21%
c1ccc(-c2cc3c(N4CCN(c5ncccn5)CC4)ncnc3s2)cc1,-8%[14.2 µM],1,-8%,?
CC(=O)c1ccc2cccc3c2c1N=CN3C,5%,-63*,-1%,·
CCOc1ccc2nc(NC(=O)c3cccc(-c4cc5ccccc5oc4=O)c3)sc2c1,?,-30,15%,5%
CCc1ccccc1N(CC)C(=O)Cn1nc(Cc2ccncc2)c2ccccc2c1=O,?,-72*,-6%[46.1 µM],-10%
Cc1ccc(S(=O)(=O)N2CCN(C(=O)c3ccccc3OCc3c(C)noc3C)CC2)cc1,·,0,·,0%
C[C@H]1CN([C@@H](C)CO)C(=O)CCCn2cc(nn2)CO[C@@H]1CN(C)C(=O)c1ccncc1,·,-8,·,-16%
SMILES,MARV entry inh,HCMV antiviral,Lassa entry inh,FMDV antiviral
COc1ccc(Cl)cc1NC(=O)CN1CCC(NC(=O)C2CC2)CC1,?,-77*,-21%,-21%
Cc1cc(C)cc(NC(=O)Nc2cc(-c3ccccc3)nn2C)c1,22%[46.1 µM],-69*,4%[46.1 µM],-4%
O=C1CN(C(=O)c2ccc(S(=O)(=O)N3CCCCC3)cc2)C(c2ccc(F)cc2)c2cc(Cl)ccc2N1 (stereo not drawn),8.9µM*,-4,?,?
Cc1ccc2nc(NCc3ccccc3)c3nncn3c2c1,-1%[46.1 µM],-8,·,6%
Clc1ccc(OCc2nnc(SCCN3CCCCC3)n2Cc2ccco2)cc1,26µM*!,0,-21%,-11%
O=C(OCc1cc(=O)n2ccsc2n1)C1(c2ccccc2)CC1,·,-98*,·,-11%
CC(=NCc1ccc(F)cc1)c1c(O)n(C)c(=O)n(C)c1=O,0.33µM*,-25,-5%,-26%
CN(C)c1ccc(N=Cc2nc(-c3ccccc3)oc2OC(=O)c2cccc(Cl)c2)cc1,?,64,-29%,18%
CCc1ccc(CN(C(=O)COc2c(C)cccc2C)C2CCS(=O)(=O)C2)cc1 (stereo not drawn),·,-109*,·,14%
C[C@H]1CC[C@H]2C(=O)O[C@H](COc3ccc(C(C)(C)C)cc3)CN2[C@H]1c1ccc(Br)cc1,-12%[14.2 µM],·,?,·
